The target in assay [1] is Cytochrome P450 2C9 (Homo sapiens) (UniProt P11712). Briefly: qHTS Assay for Inhibitors and Substrates of Cytochrome P450 2C9 (AID 883; active = well fitted inhibition curve with a large enough effect; note: potency is the fitted concentration of half-maximal effect; nearly all actives have a fitted effect of over 60% in size). The following applies: recombinant CYP2C9, luciferin-H luminescence, 60 min; series mostly up to 57.1 µM. Summed up:
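CYP2C9 deoxyluciferin hydroxylation, 37C, 60 min with NADPH regeneration; 10nM enzyme, 100uM Luciferin-H (KM). Glo detection reagent stopped reaction; luminescence normalized to sulphaphenazole (57uM) full inhibition.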
Background: qHTS replaces the single test concentration by a dilution series.

The nature of assay [2]: qHTS profiling of the MIPE4 collection as inhibitors of Plasmodium falciparum (3D7) proliferation (AID 743344).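 Note: scaled between DMSO vehicle wells and 0.29 µM artemisinin as full inhibition.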 The following applies: P. falciparum 3D7 in erythrocytes, SYBR Green DNA fluorescence, 72 h; at 28.5 µM (top of the series). Summed up:
(§1)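 Parasite DNA was quantified by SYBR Green I fluorescence (ex 485, em 535 nm) after overnight lysis in saponin/Triton buffer at room temperature. Cultures at 0.3% parasitemia and 2.5% hematocrit were first exposed to compound for 72 h at 37 C; signals were normalised to artemisinin (0.29 uM) and vehicle wells.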

Assay [3] in a line: qHTS profiling of the MIPE4 collection as inhibitors of Plasmodium falciparum (DD2) proliferation (AID 743345). The following applies: P. falciparum Dd2 in erythrocytes, SYBR Green DNA, 72 h; at 28.5 µM (top of the series). Summed up:
as §1

Assay [4] can be described thus: qHTS profiling of the MIPE4 collection as inhibitors of Plasmodium falciparum (DD2) proliferation (Rep 2) (AID 743346). The following applies: P. falciparum Dd2 in erythrocytes, SYBR Green DNA, 72 h; at 28.5 µM (top of the series). Summed up: as §1
Assay [5] can be described thus: qHTS profiling of the MIPE4 collection as inhibitors of Plasmodium falciparum (HB3) proliferation (AID 743347).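 Note: plate controls were DMSO vehicle wells for no effect and artemisinin wells for full effect.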 The following applies: P. falciparum HB3 in erythrocytes, SYBR Green DNA, 72 h; at 28.5 µM (top of the series). Summed up: as §1
For assay [6], the target named is Lysosomal acid glucosylceramidase (Homo sapiens) (UniProt P04062). Briefly: Glucocerebrosidase-p2 (AID 348; in the data active = potency below about 10 µM; note: potency is the fitted concentration of half-maximal effect). The following applies: purified GBA, blue fluorogenic substrate, 40 min. Put shortly: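 Normal human glucocerebrosidase (0.2 nM) with blue fluorogenic substrate (80 uM final) in citrate/phosphate pH 5.9 with 10mM sodium taurocholate, 0.01% tween-20; 40 min RT, NaOH/glycine stop; fluorescence Ex 365/Em 440; AC50 from a titration from 0.6 nM upwards.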

Assay [7] can be described thus: NFAT Signaling Pathway (AID 444; active = well fitted curve in either direction with a large enough effect, not every such curve was filed as active;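 note: carbachol stimulus at about its EC50 of 1 µM final; % is set by controls: 0 for no effect and ±100 for the full control effect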). The conditions noted are these: Jurkat NFAT-bla M1, carbachol, beta-lactamase ratio, 5 h; at 7.69 µM (top of the series) unless noted. Summed up: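 Jurkat cells carrying an NFAT-driven β-lactamase reporter and co-transfected muscarinic M1 receptor were treated with compound plus carbachol (1 uM final, an EC50 level) for 5 h at 37 °C. CCF4 loading followed for 1 h at RT; 460/530 nm ratio gave %activity.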

The nature of assay [8]: Stat Signaling Pathway (AID 446; active = well fitted curve in either direction with a large enough effect, not every such curve was filed as active;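 note: ME-180 cervical cancer cells given 40 pM IL-6 alongside compound; SIE-controlled beta-lactamase reporter measured as 460/530 nm FRET emission ratio; % is set by controls: 0 for no effect and ±100 for the full control effect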). The following applies: ME-180 (cervical carcinoma) SIE beta-lactamase reporter, IL-6 stimulated, 5 h; series mostly up to 7.69 µM. Summed up: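 Emission at 460 and 530 nm (excitation 405 nm) reports SIE-controlled beta-lactamase in ME-180 cells. Cells received compound with 40 pM IL-6 for 5 hrs at 37 C; data scaled between 300 pM IL-6 and 125 nM JAK-inhibitor controls.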

Assay [9] addresses 3',5'-cyclic-AMP phosphodiesterase 4B (Homo sapiens) (UniProt Q07343). Briefly: qHTS Assay for Inhibitors of PDE-IV (AID 607; active = well fitted activation curve with a large enough effect in the main read-out, with a control signal flat, not every such curve was filed as active; note: % of control where 0% means no effect). The conditions noted are these: HEK293 ACTOne CNG channel cells, membrane potential fluorescence; series mostly up to 22.9 µM. Summed up: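 The readout is membrane depolarisation from a cAMP-sensing CNG channel, detected with a potential dye at ex 535/em 590. Cells were HEK293-derived (endogenous PDE-IV) at 1000 cells/well, titrated up to 22.9 uM final.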

Results filed as inconclusive are left out. The source made the active and inactive calls. Unless noted, the rule behind the calls is not given here.

Lysosomal acid glucosylceramidase (Homo sapiens), sequence (P04062 whole entry, looked up): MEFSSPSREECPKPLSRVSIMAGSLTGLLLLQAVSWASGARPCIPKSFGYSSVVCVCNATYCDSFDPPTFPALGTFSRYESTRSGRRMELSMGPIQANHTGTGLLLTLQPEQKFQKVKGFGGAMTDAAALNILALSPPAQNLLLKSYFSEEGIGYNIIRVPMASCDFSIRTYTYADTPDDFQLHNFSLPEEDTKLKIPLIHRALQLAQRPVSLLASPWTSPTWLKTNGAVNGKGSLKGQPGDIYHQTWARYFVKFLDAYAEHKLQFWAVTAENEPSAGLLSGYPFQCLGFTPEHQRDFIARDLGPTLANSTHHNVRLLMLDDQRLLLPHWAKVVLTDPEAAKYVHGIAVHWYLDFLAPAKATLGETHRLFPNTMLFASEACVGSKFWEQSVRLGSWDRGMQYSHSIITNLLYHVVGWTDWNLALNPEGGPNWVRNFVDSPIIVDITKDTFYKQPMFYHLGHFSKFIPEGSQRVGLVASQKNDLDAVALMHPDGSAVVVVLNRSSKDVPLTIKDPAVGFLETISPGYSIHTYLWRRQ
Cytochrome P450 2C9 (Homo sapiens), sequence (P11712 whole entry, looked up): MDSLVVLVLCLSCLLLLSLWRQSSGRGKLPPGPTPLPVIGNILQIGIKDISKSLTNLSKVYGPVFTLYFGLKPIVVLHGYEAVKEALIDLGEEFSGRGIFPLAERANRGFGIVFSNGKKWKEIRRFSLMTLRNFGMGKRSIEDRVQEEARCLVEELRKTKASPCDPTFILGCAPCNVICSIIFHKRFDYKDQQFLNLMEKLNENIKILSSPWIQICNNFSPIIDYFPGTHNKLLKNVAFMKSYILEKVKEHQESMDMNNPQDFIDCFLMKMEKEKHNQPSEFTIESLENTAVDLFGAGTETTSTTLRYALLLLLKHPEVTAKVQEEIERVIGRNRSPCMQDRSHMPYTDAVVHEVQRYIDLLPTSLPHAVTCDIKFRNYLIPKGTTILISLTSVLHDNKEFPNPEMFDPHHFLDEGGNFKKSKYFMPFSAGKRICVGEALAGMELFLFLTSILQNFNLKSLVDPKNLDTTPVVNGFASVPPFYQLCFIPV
3',5'-cyclic-AMP phosphodiesterase 4B (Homo sapiens), sequence (Q07343 whole entry, looked up): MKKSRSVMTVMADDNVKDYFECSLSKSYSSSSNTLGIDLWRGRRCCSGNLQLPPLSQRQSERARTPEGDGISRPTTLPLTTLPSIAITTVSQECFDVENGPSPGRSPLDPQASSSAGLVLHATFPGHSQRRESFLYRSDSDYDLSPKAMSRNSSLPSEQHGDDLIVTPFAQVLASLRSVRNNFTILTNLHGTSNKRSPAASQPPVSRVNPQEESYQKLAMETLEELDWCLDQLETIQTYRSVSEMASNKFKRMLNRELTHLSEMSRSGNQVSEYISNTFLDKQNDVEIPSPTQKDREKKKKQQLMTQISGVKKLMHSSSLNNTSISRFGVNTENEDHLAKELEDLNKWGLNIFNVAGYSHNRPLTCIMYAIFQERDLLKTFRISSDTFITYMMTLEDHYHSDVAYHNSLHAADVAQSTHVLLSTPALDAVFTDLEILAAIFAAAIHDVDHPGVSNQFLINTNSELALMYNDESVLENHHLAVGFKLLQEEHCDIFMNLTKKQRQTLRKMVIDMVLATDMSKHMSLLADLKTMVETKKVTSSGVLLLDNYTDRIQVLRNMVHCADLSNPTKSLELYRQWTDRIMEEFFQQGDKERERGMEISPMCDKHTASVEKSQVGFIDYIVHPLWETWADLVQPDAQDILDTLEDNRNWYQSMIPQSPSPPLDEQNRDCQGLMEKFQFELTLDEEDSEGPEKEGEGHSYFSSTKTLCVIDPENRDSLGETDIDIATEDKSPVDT

For `O=c1cc(-c2cccc(O)c2)oc2c(O)c(O)ccc12`, the Potency in assay [1] is 1.58 µM (active).

`Nc1cccc(-c2csc(NC(=O)CCCCCCC(=O)NO)n2)c1` yielded a parasite growth, % of DMSO control in assay [2] of 5.04%. The parasite growth remaining, % of DMSO control (lower = more inhibition) in assay [3] was 7.08%. In addition, the parasite growth, % of control (lower = inhibition) in [4] was found to be 11.6%. In [5], this compound gave a growth, % of control of 8.11%.

For the compound `CN1CC[C@H](CN2c3ccccc3Sc3ccccc32)C1`, in assay [6], the Potency is > 11.4 µM (inactive). Besides, in [7], the activity change, negative = inhibition was -75.3% (active). Moreover, the outcome in assay [8] was inactive. The Potency entry in [9] was “inactive”.

Values taken from PubChem BioAssay (NCATS).
